This is a sample that favours compounds with a hit; in the whole collection about 5.6% have one here.
VP16 counter: counter-screen for ROR gamma inhibitors: Gal4-VP16 reporter; Drosophila S2 Gal4-VP16 UAS-luciferase, luminescence, 20 h; actives 3.5% (n = 310,000); Potency, µM (series often up to 53.6 µM), most hits filed as inhibitors;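 note: Gal4-VP16 expression switched on by copper sulfate through the metallothionein promoter; nearly all actives have a fitted effect of over 50% in size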
PKM2 act: increases activity of human pyruvate kinase M2; P14618; purified PKM2, Kinase-Glo ATP luminescence, activation; response scale: 0% is enzyme alone, no compound; Potency, µM (doses to about 57.5 µM), usual class: activators; actives 0.34% (n = 260,000); AID 1631; note: nearly all actives have a fitted effect of over 55% in size
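hPK-M2, >95% pure; 0.1 mM ADP / 0.5 mM PEP final; imidazole pH7.2 buffer w/ 7 mM MgCl2, 50 mM KCl; 1 h RT; Kinase-Glo lum. Intermediate enzyme activity for dual inhibitor/activator qHTS.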
Six1-Eya2 inh: inhibitors of human Six1/Eya2 interaction; Q15475+O00167; AlphaScreen GST-Six1/His-Eya2 binding, biochemical; stronger effect = lower value; AID 651725; activity change, % (concentration not given with the values); actives 0.56% (n = 360,000); in the data active = activity change below about -65%; inconclusive = mostly about -30% to -63%
Target sequence (O00167 whole entry, looked up): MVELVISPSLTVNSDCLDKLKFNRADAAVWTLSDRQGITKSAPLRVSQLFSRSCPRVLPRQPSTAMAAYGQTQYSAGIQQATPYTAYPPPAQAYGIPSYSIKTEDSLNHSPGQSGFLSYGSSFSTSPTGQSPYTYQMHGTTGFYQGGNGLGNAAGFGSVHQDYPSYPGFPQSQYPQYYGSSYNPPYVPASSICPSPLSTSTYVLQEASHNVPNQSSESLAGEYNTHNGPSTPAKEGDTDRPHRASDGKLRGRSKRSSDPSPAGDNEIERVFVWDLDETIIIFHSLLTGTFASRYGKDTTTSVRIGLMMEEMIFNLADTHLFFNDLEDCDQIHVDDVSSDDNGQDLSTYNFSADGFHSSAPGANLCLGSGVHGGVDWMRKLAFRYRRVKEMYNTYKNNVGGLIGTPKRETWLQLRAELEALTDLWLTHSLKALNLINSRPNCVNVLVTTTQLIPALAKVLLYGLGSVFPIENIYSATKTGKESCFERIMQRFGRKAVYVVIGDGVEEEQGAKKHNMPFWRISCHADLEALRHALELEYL
Target sequence (Q15475 whole entry, looked up): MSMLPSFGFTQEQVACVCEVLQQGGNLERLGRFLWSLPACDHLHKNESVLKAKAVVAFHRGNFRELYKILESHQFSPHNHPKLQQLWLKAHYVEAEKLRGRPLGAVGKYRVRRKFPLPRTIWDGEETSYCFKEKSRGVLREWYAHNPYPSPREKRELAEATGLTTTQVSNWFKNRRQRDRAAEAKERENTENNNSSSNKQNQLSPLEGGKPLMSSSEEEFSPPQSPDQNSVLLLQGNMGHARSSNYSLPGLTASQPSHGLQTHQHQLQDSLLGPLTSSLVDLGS
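Homogeneous AlphaScreen proximity assay pairing GST-Six1 with His-tagged Eya2 (added as 5X mix: 250 nM and 500 nM) in 50 mM Tris pH 8.0, 300 mM NaCl, 1 mM TCEP. Glutathione donor and nickel acceptor beads; 1 h, 37 °C, dark.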
RORgamma inh: blocks mouse ROR gamma transcriptional activity; P51450; Drosophila S2 Gal4-RORgamma UAS-luciferase reporter, 20 h; Potency, µM (doses to about 53.6 µM), most hits filed as inhibitors; actives 5.4% (n = 310,000); note: nearly all actives have a fitted effect of over 60% in size
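Using a luciferase readout, inhibitors were identified by reduced reporter activity in Drosophila cells coexpressing a copper-inducible Gal4–ROR gamma fusion and UAS-driven Photinus luciferase, incubated 20 hr after 700 uM copper sulfate.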
CtBP-E1A blk: inhibitors of CtBP/E1A interaction. AlphaScreen GST-E1A/His-CtBP binding, 1536-well; stronger effect = lower value. activity change, % (no concentration beside the values). actives 0.49% (n = 340,000). AID 651724; in the data active = activity change below about -65%; inconclusive = mostly about -30% to -63%
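GST-E1A and His-tagged CtBP (125 nM each as 5X stock) were preincubated with pin-transferred compound for 2 h at 37 °C in the dark, then glutathione donor and nickel acceptor beads were added for 1 h before AlphaScreen reading.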
Large screens that a line does not name were inactive. Unless noted, calls come from the whole dose curve; as a rule, active = well fitted curve in the direction sought with a large enough effect; inconclusive = small, poorly fitted or top-dose-only effect, or another doubt; inactive = no such curve, though single readings can be large; an effect the other way counts as inactive or inconclusive.

CCn1c(C)nc2cc(NC(=O)Nc3cccc(C(C)=O)c3)ccc21	VP16 counter 14µM, RORgamma inh 16µM (no result: PKM2 act, CtBP-E1A blk)
CC(=O)Nc1ccc(S(=O)(=O)NNC2=NS(=O)(=O)c3ccccc32)cc1	RORgamma inh 10µM
CC1Cc2ccccc2N1C(=O)CN1CCC(n2nnc3cc(C(F)(F)F)ccc32)CC1 (stereo not drawn)	VP16 counter 4µM
CCN1C(=S)N[C@@H](c2cccc(F)c2)C(C(=O)OC)=C1C	VP16 counter 11µM, RORgamma inh 5µM
Cc1ccc(S(=O)ONc2cccc(NOS(=O)c3ccc(C)cc3)c2)cc1 (stereo not drawn)	none (no result: VP16 counter, PKM2 act, RORgamma inh)
O=C(N[C@@H](Cc1ccccc1)C(=O)OCc1ccccc1)c1nc[nH]c1C(=O)N1CCN(c2ccccc2)CC1	VP16 counter inconclusive, RORgamma inh 10µM
O=C(CCCn1c(=S)[nH]c2cc3c(cc2c1=O)OCO3)N1CCN(c2ccccc2F)CC1	VP16 counter 7.9µM, RORgamma inh 13µM
CCOC(=O)C(Cc1c[nH]c2ccc([N+](=O)[O-])cc12)(NC(C)=O)C(=O)OCC	none (no result: VP16 counter, PKM2 act, RORgamma inh)
CCN(CC(=O)Nc1sc2c(c1C#N)CCCC2)Cc1nc2ccccc2c(=O)[nH]1	VP16 counter inconclusive, RORgamma inh 5.62µM
Cc1cc(N/N=C/c2cccc(Cl)c2)nc(NCc2ccccc2)n1	VP16 counter inconclusive, RORgamma inh inconclusive
CN(C)S(=O)(=O)c1cccc(C(=O)Nc2ccccc2C(=O)NC2CC2)c1	none (no result: VP16 counter, PKM2 act, RORgamma inh)
CC1=C(C(N)=O)N2C(=O)[C@@H](NC(=O)Cc3ccccc3)C2SC1 (stereo partly drawn)	none (no result: PKM2 act, Six1-Eya2 inh, CtBP-E1A blk)
Cc1csc(NC(=O)/C=C/c2ccc(C)o2)n1	PKM2 act inconclusive, RORgamma inh 4.5µM
CC1Cc2ccccc2N1C(=O)COC(=O)CCc1nc2ccccc2c(=O)[nH]1 (stereo not drawn)	none
CCOC(=O)C(NC(=O)c1cccc(Cl)c1)(OCc1ccc(F)cc1)C(F)(F)F (stereo not drawn)	VP16 counter 20µM, RORgamma inh inconclusive
CCn1c(COc2cccc(C)c2)nnc1SCC(=O)CC(=O)Nc1ccccc1OC	VP16 counter inconclusive, RORgamma inh 10µM
COc1ccc(CN(Cc2ccc(C(=O)O)cc2)C(=S)Nc2cccc(C)c2)cc1OC	none
CN(C)CCNC(=O)c1cc2c(s1)-c1ccc(Cl)cc1SC2	VP16 counter inconclusive, RORgamma inh 10µM (no result: PKM2 act, CtBP-E1A blk)
CSc1nc(-c2ccccc2)[nH]c(=S)c1C(C)=O	VP16 counter inconclusive, RORgamma inh 6.3µM
COc1cc(/C=N/NC(=O)CCN2CCN(Cc3ccccc3)CC2)cc(OC)c1OC	none
Cc1ccc(S(=O)(=O)NCC(=O)NCCc2c[nH]c3ccccc23)cc1C	none
COc1ccc(CN=C2NN=C(c3ccccc3)CS2)cc1	PKM2 act inconclusive, RORgamma inh 2µM
Cc1cc(C)nc(N/N=C/c2ccc(Cl)cc2)n1	none (no result: CtBP-E1A blk)
COc1ccc(Cc2n[nH]c(=S)n2Cc2ccccc2)cc1Cl	none
COc1ccc(/C=N/NC(=O)c2cccc([N+](=O)[O-])c2)cc1O	VP16 counter inconclusive
CCSc1ccccc1C(=O)NC1CCCCC1	none
COc1cccc(C(C)NC(=S)NCc2ccc(F)cc2)c1 (stereo not drawn)	VP16 counter 8.9µM, RORgamma inh 5µM
Cc1c(O)ccc(C(=O)COc2ccccc2F)c1O	none
COc1cc(/C=C(\C#N)C(=O)Nc2nnc(C(F)(F)F)s2)ccc1OCc1ccc(C(F)(F)F)cc1C(F)(F)F	none (no result: PKM2 act, Six1-Eya2 inh, CtBP-E1A blk)
O=C(N[C@@H](Cc1ccccc1)C(=O)OCc1ccccc1)c1nc[nH]c1C(=O)NCc1ccccc1	VP16 counter inconclusive, RORgamma inh 10µM
CC(=O)C1=C(C)NC(SCC(=O)c2ccc(Cl)cc2)=C(C#N)C1c1ccco1 (stereo not drawn)	VP16 counter inconclusive, RORgamma inh inconclusive
Cc1ccc(C(=O)N/N=C\c2ccc[nH]2)cn1	RORgamma inh inconclusive
O=C(Nc1ccnn1C1CCN(Cc2cccc(F)c2F)CC1)C1CCCC1	none
Cc1cc(C)cc(NC(=O)c2cc(S(=O)(=O)NCc3ccco3)ccc2F)c1	VP16 counter 10µM
COc1cccc(/C=N/Nc2nc(Nc3ccccc3)nc(-n3nc(C)cc3C)n2)c1O	VP16 counter 2.5µM, Six1-Eya2 inh inconclusive, RORgamma inh 1.1µM, CtBP-E1A blk inconclusive
O=C(COc1cccc(C(F)(F)F)c1)Nc1cccc(S(=O)(=O)NC2=NCCCCC2)c1	none (no result: VP16 counter, PKM2 act, RORgamma inh)
CCOC(=O)Cc1csc(-n2sc3ccccc3c2=O)n1	VP16 counter inconclusive, RORgamma inh 11µM
C=CCc1cccc(/C=N/NC(=O)C[n+]2ccccc2)c1O	Six1-Eya2 inh -89.3, RORgamma inh inconclusive, CtBP-E1A blk -91.1 (no result: PKM2 act)
Cc1ccc(C(=O)Oc2ccc(/C=C3\C(=N)N4N=C(N5CCOCC5)SC4=NC3=O)cc2)cc1	VP16 counter 13µM, Six1-Eya2 inh -88, RORgamma inh inconclusive, CtBP-E1A blk inconclusive
CCN(CC)c1ccc(/C=N/NC(=O)c2c(Cl)cnn2C)c(O)c1	Six1-Eya2 inh -90, CtBP-E1A blk -91
Cc1ccc(SCc2cc(=O)[nH]c(/N=C(\N)Nc3ccccc3Sc3ccccc3)n2)cc1	none
O=c1c(-c2ccc(F)c(F)c2)nc2cncnc2n1C1CC1	none (no result: PKM2 act, Six1-Eya2 inh, CtBP-E1A blk)
CC(C)N(C(=S)NCc1ccccc1)c1ccccc1	VP16 counter inconclusive, RORgamma inh 7.94µM
CCN(CC)CCNc1c(C)cc(CO)c(Cl)c1C	none (no result: VP16 counter, PKM2 act, RORgamma inh)
CCOC(=O)c1c(NC(=O)CSc2nnc(C)o2)sc(C)c1C	none
O=S(=O)(c1cccc(NC(=S)N2CCN(c3cccc(Cl)c3)CC2)c1)C(F)F	VP16 counter inconclusive, RORgamma inh 13µM
CCOc1cccc(-c2c(C(=O)N/N=C/c3cccs3)nnn2-c2nonc2N)c1	VP16 counter 11µM, RORgamma inh 7.1µM (no result: PKM2 act)
CN1/C(=C\C=N\NC(=O)c2cccnc2)C(C)(C)c2ccccc21	VP16 counter 0.89µM, RORgamma inh 0.5µM
COC(=O)c1c(NC(=O)COC(=O)c2ccc(O)cc2)sc2c1CCCCC2	VP16 counter 18µM, RORgamma inh inconclusive
CC(C)CNC(=O)CCc1nc(-c2ccccc2)no1	none
CC(C)C(=O)NC(c1cccc([N+](=O)[O-])c1)c1ccc2cccnc2c1O (stereo not drawn)	VP16 counter 2.5µM, Six1-Eya2 inh -94, RORgamma inh 2.8µM
Cc1nnc(SCC(=O)Nc2ncc(Cl)cc2Cl)n1Cc1ccccc1	VP16 counter inconclusive, RORgamma inh 4µM
CC(=O)c1cccc(CN2CCC(n3nccc3NC(=O)c3ccc4c(c3)OCO4)CC2)c1	none
Cc1c(Cl)c(-c2n[nH]c(=S)n2-c2ccc(F)cc2)nn1C	RORgamma inh 12.6µM
Cc1cc(N/N=C/c2c(O)ccc3ccccc23)nc(-c2ccccc2O)n1	VP16 counter 4µM, RORgamma inh 7.1µM
O=C(O)CCC(=O)Nc1cc(C(F)(F)F)cc(C(F)(F)F)c1	none (no result: CtBP-E1A blk)
CC(=O)Nc1nc2ccccc2n1CCN1CCOCC1	RORgamma inh inconclusive
COc1ccc(/C=N\NC(=O)c2ccc([N+](=O)[O-])cc2)cc1COc1c(F)c(F)cc(F)c1F	VP16 counter 4.5µM, RORgamma inh 3.5µM
